In PubChem BioAssay AID2669 (National Center for Advancing Translational Sciences (NCATS), 2010):
Where “and” joins values, the source holds several entries; their conditions need not be identical. Identical values can stand only once. Inconclusive results are not listed. A number with no mark means an inactive call. Calls of active or inactive are those of the source. The call rests on the fitted dose curve; in most records, active means well fitted inhibition curve with a large enough effect; inconclusive means small, poorly fitted or top-dose-only effect, or effect the other way; inactive means flat fitted curve, though single readings scatter.

Experiment: qHTS Assay Multiplex Screening to Identify Dual Action Probes in a Cell Model of Huntington: Cytoprotection (Protease relase)
Details: PC12 HttQ103 cells, Cytotox-Glo protease release, 40 h; series mostly up to 46.1 µM; activity change, negative = inhibition: at the top concentration
Text: NIH Chemical Genomics Center [NCGC]
NIH Molecular Libraries Probe Production centers Network [MLPCN]
Assay Submitter (PI): Wei Zheng
Huntington's disease is a neurodegenerative disorder caused by a trinucleotide repeat expansion in Exon 1 of the Huntingtin gene. The CAG trinucleotide encodes glutamine and polyglutamine expansions cause cell death in selective areas of the brain. Huntington polyglutamine repeats have the tendency to form aggregates which are observable in later stages of the disease. The exact nature of the aggregates, whether toxic, protective, or insignificant, is unclear.
A stable PC12 cell line containing a gene fusion of Exon 1 of the Huntingtin gene linked to GFP under the control of the inducible ecdysone promoter were used as the cell-based model of Huntington Disease for high throughput screening. Exon 1 of the Huntingtin gene contained an expansion of 103 polyglutamines (Q103) which, when expressed, caused cell death and distinct, bright GFP aggregates. The amount of cell death and the size and intensity of GFP aggregates increased over time and induction level. In the primary screen, cell death were quantified with a measurement of ATP content in the cells. A maximal 40-50% of cell death was observed when the Huntington gene was induced in this cell line.
We optimized this assay in a homogeneous 1536 well format. A quantitative high throughput screen (qHTS) was conducted on the PC12 cells which were induced to express the toxic fusion construct. Small molecules which prevented cell death were considered hits, and were further studied. The present assay is an alternate assay for cytoprotection using Promega's Cytotox-Glo reagent.
PC12 cells stably containing a construct with an ecdysone inducible promoter expressing GFP fused to the exon 1 of HTTQ103 (Huntington protein which containing a 103 ployglutamine expansion) were used.
NCGC Assay Protocol Summary:
Sequence, Parameter, Description
1, Reagent, 5 uL 1500 cells/well 1536 TC treated White clear bottom plate
2, Compound, 23 nL Tebufenozide inducer (100 nM final) to all columns
3, Compound, 23 nL 40 uM to 0.5 nM Libraries
5, Reagent, 2 ul Promega's Cytotox-Glo assay reagent
6, Detector, 4 sec integration with a Viewlux Luminescent
Media consisted of phenol red free DMEM + 5% equine serum (Hyclone # SH30072.03 ), 5% supplemented Bovine Calf Serum (Hyclone # SH30074.03 ), 1x pen/strep, no G418

Row | Compound | Potency | activity change, negative = inhibition
1 | Cn1nnnc1Sc1ncnc2scc(-c3cccc(F)c3)c12 | 11.2 µM (active) | 
2 | COc1cc(NC(=O)COC(=O)[C@@H]2CCCN2S(=O)(=O)c2ccc(Cl)cc2)cc(OC)c1OC |  | 11.8%
3 | CN(C)CCCSc1ccccc1NC(=O)/C=C\c1ccccc1 | 6.31 µM (active) | 
4 | Cc1ccccc1N=C(N)Nc1ccccc1C |  | 0.765%
5 | Cn1nnnc1Sc1ncnc2scc(-c3ccc4c(c3)OCO4)c12 | 10 µM (active) | 
6 | CCc1nc(SCC(=O)N2CCCC2)c2ccccc2n1 |  | -6.46%
7 | N#Cc1c(C(F)(F)F)cc(-c2ccc(Cl)cc2)[nH]c1=O | 4.47 µM (active) | 
8 | C=CCC(=O)OCCCCCCOc1ccc(C(=O)O)cc1 | 1.41 µM (active) | 
9 | NC(=O)c1sc2nccc(Nc3ccccc3)c2c1N |  | -13.6%
10 | CCOC(=O)c1sc2nc(N3CCOCC3)c3c(c2c1N)CC(C)(C)N(C)C3 |  | 10%
11 | O=C(O)CCN1C(=O)/C(=C\c2ccc(-c3nc4ccccc4s3)o2)SC1=S | 5.62 µM (active) | 
12 | Cn1nnnc1Sc1ncnc2scc(-c3cc4ccccc4o3)c12 | 7.08 µM (active) | 
13 | CCOC(=O)c1sc2nc(N3CCOCC3)c3c(c2c1N)CCN(C)C3 |  | 8.6%
14 | COC(=O)c1ccc(NC(=O)CN2C(=O)CSC2=O)cc1 |  | -28.9%
15 | C#CCN(C)CCCOc1ccc(Cl)cc1Cl |  | 10.5%
16 | COc1cccc(-c2csc3ncnc(Sc4nnnn4C)c23)c1 | 7.08 µM (active) | 
17 | CN1C(=O)NC(NC(=O)c2cccs2)(C(F)(F)F)C1=O (stereo not given) |  | -6.9%
18 | COc1ccc(-c2csc3ncnc(Sc4nnnn4C)c23)cc1 | 11.2 µM (active) | 
19 | Cn1nnnc1Sc1ncnc2scc(-c3ccc4c(=O)ccoc4c3)c12 | 7.94 µM (active) | 
20 | O=C(Nc1cccnc1)Nc1ccccc1Cl | 3.16 µM (active) | 

Row | Compound | Potency | activity change, negative = inhibition
21 | Cc1cccc(-c2csc3ncnc(Sc4nnnn4C)c23)c1 | 14.1 µM (active) | 
22 | COc1cc2nc(N3CCN(C(=O)C4CCCO4)CC3)nc(N)c2cc1OC (stereo not given) | 4.47 µM (active) | 
23 | Cn1nnnc1Sc1ncnc2scc(-c3ccccc3)c12 | 2.82 µM (active) and 7.94 µM (active) | 
24 | Cn1nnnc1Sc1ncnc2scc(-c3ccc4ccccc4c3)c12 | 10 µM (active) | 
25 | COc1c(F)c(F)c(C(=O)Nc2ccc3oc(-c4ccncc4)nc3c2)c(F)c1F |  | -1.81%
26 | COc1ccc(C)cc1NC(=O)C(Sc1nnnn1C)c1ccccc1 (stereo not given) |  | -4.35%
27 | Cn1nnnc1Sc1ncnc2scc(-c3ccc(C(=O)OC(C)(C)C)cc3)c12 | 14.1 µM (active) | 
28 | COc1ccc2cc3cc(C(=O)NCc4ccco4)oc3nc2c1 | 1 µM (active) | 
29 | O=[N+]([O-])c1ccc(O)c2ncccc12 | 22.4 µM (active) | 
30 | CCc1nc(SCC(=O)Nc2nc3c(s2)CCCC3)c2ccccc2n1 |  | -52.8%
31 | Cn1nnnc1Sc1ncnc2scc(-c3ccccc3C#N)c12 | 15.8 µM (active) | 
32 | C[C@@H]1CNCCN1S(=O)(=O)c1cccc2cnccc12 |  | -1.89%
33 | Cn1nnnc1Sc1ncnc2scc(I)c12 | 11.2 µM (active) | 
34 | Cn1nnnc1Sc1ncnc2scc(-c3ccccc3F)c12 | 12.6 µM (active) | 
35 | Cn1nnnc1Sc1ncnc2scc(-c3cccc(C(F)(F)F)c3)c12 | 14.1 µM (active) | 
36 | O=C(Nc1ccc(Cl)cc1C(F)(F)F)C(Sc1cccc[n+]1[O-])c1ccccc1 (stereo not given) |  | 5.2%
37 | CN1C(=O)CC(Sc2ncccc2C(=O)O)C1=O (stereo not given) |  | 4.06%
38 | O=C(Nc1nc(-c2ccc(-c3ccccc3)cc2)cs1)C1CCCO1 (stereo not given) | 11.2 µM (active) | 
39 | Cn1nnnc1Sc1ncnc2scc(-c3ccc(S(C)(=O)=O)cc3)c12 | 11.2 µM (active) | 
40 | Cc1cc(C)n(S(=O)(=O)/C=C/c2ccccc2)n1 |  | -19.1%
